Test results published in PubChem BioAssay (Tox21).
“And” between values parts separate entries of the source, which are not always exact repeats. Equal entries are not always repeated. Records with an inconclusive call do not appear. Entries that show only a call come without a potency. The source holds several records for some structures; these can differ, active in one and inactive in another. The source made the active and inactive calls. Calls follow the shape of the dose curve; as a rule, active = well fitted curve in the direction sought with a large enough effect in the repeat runs; inconclusive = weak or mixed curves; inactive = no such curve, though single readings can be large; an effect the other way counts as inactive or inconclusive. Starred links: 1 amine or outer side, 2 acyl side, 3 side chain; linkers in the order of their positions; H or OH if unused. Positions of bridges follow the written chain, without caps; N, C: chain ends. Non-standard residues stand in square brackets, D forms with d. Residues, ends and D or L forms follow the SMILES beside them. Chains are numbered I, II in the order given. Actinocin(9to1) = Cc1c2oc3c(C)ccc(C(=O)[*:1])c3nc-2c(C(=O)[*:2])c(N)c1=O; NMeV = CN[C@H](C(=O)O)C(C)C; Sar = CNCC(=O)O

How the values were obtained:
[1] = A CellTox Green Cytotoxicity Assay to monitor cytotoxicity in HEK293 cells - 32 hour (AID 1224881); conditions: CellTox Green fluorescence; series mostly up to 76.8 µM; also: nearly all actives have a fitted effect of over 40% in size
Procedure, shortened: (§1)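 Fluorescence intensity, read at 0, 8, 16, 24, 32 and 40 h of compound treatment, reflected dye binding to DNA of dead HEK293 cells; compounds (23 nL, DMSO) were added 5 h after plating cells with reagent.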

[2] = A CellTox Green Cytotoxicity Assay to monitor cytotoxicity in HepG2 cells - 0 hour (AID 1224882); conditions: CellTox Green fluorescence; series mostly up to 76.8 µM; also: nearly all actives have a fitted effect of over 35% in size
Procedure, shortened: (§2)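 Using 1536-well format, dye-containing HepG2 suspension was seeded, allowed 5 h at 37 C/5% CO2, dosed by pintool with compounds, positive and negative controls, and imaged for fluorescence across 40 h.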

[3] = A CellTox Green Cytotoxicity Assay to monitor cytotoxicity in HepG2 cells - 32 hour (AID 1224883); conditions: CellTox Green fluorescence; series mostly up to 76.8 µM; also: nearly all actives have a fitted effect of over 50% in size
Procedure, shortened: as §2

[4] = A CellTox Green Cytotoxicity Assay to monitor cytotoxicity in HEK293 cells - 8 hour (AID 1224884); conditions: CellTox Green fluorescence; series mostly up to 76.8 µM; also: nearly all actives have a fitted effect of over 35% in size
Procedure, shortened: as §1

[5] = qHTS RealTime-Glo MT Cell Viability Assay in HEK293 cells - 24 hour (AID 1224886); conditions: RealTime-Glo luminescence; series mostly up to 76.8 µM; also: nearly all actives have a fitted effect of over 50% in size
Procedure, shortened: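 Assay medium contained NanoLuc luciferase plus cell-permeant prosubstrate, added with HEK293 cells at 600 cells/well. After 5 h at 37 C/5% CO2 compounds were added; plates stayed at 37 C for 40 h with serial luminescence reads.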

[6] = qHTS RealTime-Glo MT Cell Viability Assay in HEK293 cells - 8 hour (AID 1224887); conditions: RealTime-Glo luminescence; series mostly up to 76.8 µM; also: nearly all actives have a fitted effect of over 50% in size
Procedure, shortened: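 Viable HEK293 cells reduce a cell-permeant prosubstrate; the product diffuses out and is consumed by NanoLuc in the medium to give light. Compounds went in after a 5 h incubation and plates were read over the treatment course.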

[7] = A CellTox Green Cytotoxicity Assay to monitor cytotoxicity in HEK293 cells - 16 hour (AID 1224888); conditions: CellTox Green fluorescence; series mostly up to 76.8 µM; also: nearly all actives have a fitted effect of over 35% in size
Procedure, shortened: as §1

[8] = qHTS RealTime-Glo MT Cell Viability Assay in HepG2 cells - 0 hour (AID 1224889); conditions: RealTime-Glo luminescence; series mostly up to 76.8 µM; also: nearly all actives have a fitted effect of over 50% in size
Procedure, shortened: (§3)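 qHTS, HepG2, 600 cells/well, RealTime-Glo (NanoLuc + prosubstrate) added with cells; 5 h preincubation; DMSO compound addition; 37 C; luminescence at 0/8/16/24/32/40 h.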

[9] = A CellTox Green Cytotoxicity Assay to monitor cytotoxicity in HepG2 cells - 8 hour (AID 1224890); conditions: CellTox Green fluorescence; series mostly up to 76.8 µM; also: nearly all actives have a fitted effect of over 45% in size
Procedure, shortened: as §2

[10] = qHTS RealTime-Glo MT Cell Viability Assay in HepG2 cells - 16 hour (AID 1224885); conditions: RealTime-Glo luminescence; series mostly up to 76.8 µM; also: nearly all actives have a fitted effect of over 50% in size
Procedure, shortened: as §3
Potency is read from the fitted curve at half-maximal effect.

Row | Compound | Potency [1] | Potency [2] | Potency [3] | Potency [4] | Potency [5] | Potency [6] | Potency [7] | Potency [8] | Potency [9] | Potency [10]
1 | CCCC(=O)c1ccccc1 | inactive | inactive | inactive | inactive | inactive | inactive | inactive | inactive | inactive | 
2 | CCCCC(CC)COC(=O)CC(C(=O)OCC(CC)CCCC)S(=O)(=O)O (stereo not given) | 21.9 µM (active) | inactive | 42 µM (active) and 43.6 µM (active) | 13.8 µM (active) |  |  | 19.5 µM (active) | inactive | inactive | inactive
3 | CC(C)CCOCc1ccccc1 | inactive | inactive | inactive | inactive | inactive | inactive | inactive | inactive | inactive | inactive
4 | Cc1cc(C(C)(C)C)c(O)c(C(C)(C)C)c1 | 49.1 µM (active) | inactive | inactive | inactive | inactive | inactive | inactive | inactive | inactive | inactive
5 | CCN1CCCC1CNC(=O)c1cc(S(=O)(=O)CC)c(N)cc1OC (stereo not given) | inactive | inactive | inactive | inactive | inactive | inactive | inactive | inactive | inactive | 
6 | CC(=O)OCC1=C(C(=O)O)N2C(=O)[C@@H](NC(=O)Cc3cccs3)[C@H]2SC1 | inactive | inactive | inactive | inactive | inactive | inactive | inactive | inactive | inactive | inactive
7 | O=C1NCC2(CCN(CCc3ccccc3)CC2)O1 | inactive | inactive | inactive | inactive | inactive | inactive | inactive | inactive | inactive | 
8 | OCCOCCN1CCN(C(c2ccccc2)c2ccc(Cl)cc2)CC1 (stereo not given) | inactive | inactive | 24.2 µM (active) and inactive | inactive | 6.83 µM (active) and inactive | inactive | inactive | inactive | 43.1 µM (active) and inactive | 48.3 µM (active) and inactive
9 | CCCOC(=O)c1cc(O)c(O)c(O)c1 | inactive | inactive | inactive | inactive |  |  | inactive | inactive | inactive | inactive
10 | C1COC(NC(C2CC2)C2CC2)=N1 | inactive | inactive | inactive | inactive | inactive | inactive | inactive | inactive | inactive | 
11 | O=C(O)c1cc(Cl)cc(Cl)c1 | inactive | inactive | inactive | inactive | inactive | inactive | inactive | inactive | inactive | inactive
12 | CC(C)C(=O)c1c(C(C)C)nn2ccccc12 | inactive | inactive | inactive | inactive | inactive | inactive | inactive | inactive | inactive | inactive
13 | CCC(=O)/C=C/C1C(C)=CCCC1(C)C (stereo not given) | 49.1 µM (active) and inactive | inactive | inactive | 39 µM (active) and inactive | inactive | inactive |  | inactive | inactive | inactive
14 | Cc1cccc(O)c1C | inactive | inactive | inactive | inactive and 22.5 µM (active) | inactive | inactive | inactive | inactive | inactive | 
15 | O=C(O)CCc1ccccc1 | inactive | inactive | inactive | inactive | inactive | inactive | inactive | inactive | inactive | inactive
16 | C=C(C)C1CC=C(C)C(OC(C)=O)C1 (stereo not given) | inactive | inactive | inactive | inactive | inactive | inactive | inactive | inactive | inactive | inactive
17 | O=C(O)Cn1cnnn1 | inactive | inactive | inactive | inactive | inactive | inactive | inactive | inactive | inactive | inactive
18 | COC(=O)/C=C/c1ccccc1 | inactive and 21.9 µM (active) | inactive | inactive | inactive and 34.7 µM (active) | inactive | inactive |  | inactive | inactive | inactive
19 | CC(COc1ccccc1)N(CCCl)Cc1ccccc1 (stereo not given) | 55.5 µM (active) and 21.3 µM (active) | inactive | 55.5 µM (active) | inactive | 49.5 µM (active) and 49 µM (active) | inactive | inactive | inactive | inactive | inactive

Row | Compound | Potency [1] | Potency [2] | Potency [3] | Potency [4] | Potency [5] | Potency [6] | Potency [7] | Potency [8] | Potency [9] | Potency [10]
20 | Cc1cc(OCCOCC[N+](C)(C)Cc2ccccc2)ccc1C(C)(C)CC(C)(C)C | 21.7 µM (active) and 23.9 µM (active) | inactive | 15.4 µM (active) and 9.52 µM (active) | 23.9 µM (active) | 12.2 µM (active) and 8.49 µM (active) | 48.7 µM (active) and 23.9 µM (active) | 38.7 µM (active) and 23.9 µM (active) | inactive | 21.7 µM (active) and 21.3 µM (active) | 
21 | Cc1ccnc2c1NC(=O)c1cccnc1N2C1CC1 | inactive | inactive | inactive | inactive | inactive | inactive | inactive | inactive | inactive | inactive
22 | CC[C@]1(O)C[C@@H]2CN(CCc3c([nH]c4ccccc34)[C@@](C(=O)OC)(c3cc4c(cc3OC)N(C)[C@H]3[C@@](O)(C(=O)OC)[C@H](OC(C)=O)[C@]5(CC)C=CCN6CC[C@]43[C@@H]65)C2)C1 | inactive | inactive | inactive | inactive | 0.0043 µM (active) | inactive | inactive | inactive | inactive | 
23 | O=C(OCc1ccccc1)c1ccc(O)cc1 | inactive | inactive | 49 µM (active) and inactive | inactive | inactive | inactive | inactive | inactive | inactive | inactive
24 | Nc1ccc(O)cc1 | inactive | inactive | inactive | inactive | 40.4 µM (active) and inactive | 40.4 µM (active) and inactive | inactive | inactive | inactive | 
25 | CC(=O)OCCOCCOCCOC(C)=O | inactive | inactive | inactive | inactive | inactive | inactive | inactive | inactive | inactive | inactive
26 | CCN(CC)C(=S)SSC(=S)N(CC)CC | 141 nM (active) and inactive | inactive | 8.25 µM (active) | inactive and 56.2 µM (active) | 195 nM (active) and 100 nM (active) and 13.4 µM (active) | 13.8 µM (active) and 18.5 µM (active) |  | inactive | 56.2 µM (active) and inactive | 141 nM (active)
27 | CCC[C@H](N[C@@H](C)C(=O)N1[C@H](C(=O)O)C[C@@H]2CCCC[C@@H]21)C(=O)OCC | inactive | inactive | inactive | inactive | inactive | inactive | inactive | inactive | inactive | 
28 | COC(c1ccccc1)(c1ccccc1)[C@H](Oc1nc(C)cc(C)n1)C(=O)O | inactive | inactive | inactive | inactive | inactive | inactive | inactive | inactive | inactive | inactive
29 | Cc1ccc(-c2cc(C(F)(F)F)nn2-c2ccc(S(N)(=O)=O)cc2)cc1 | 49 µM (active) and inactive | inactive | 48.8 µM (active) and 49 µM (active) | inactive | 38.7 µM (active) and 30.9 µM (active) | 43.5 µM (active) and 30.9 µM (active) and inactive | inactive | inactive | 54.9 µM (active) | 48.8 µM (active) and 43.6 µM (active) and inactive
30 | COc1nc(C)nc(Cl)c1NC1=NCCN1 | inactive | inactive | inactive | inactive | inactive | inactive | inactive | inactive | inactive | inactive
31 | Cc1c2oc3c(C)ccc(C(=O)N[C@@H]4C(=O)N[C@H](C(C)C)C(=O)N5CCC[C@H]5C(=O)N(C)CC(=O)N(C)[C@@H](C(C)C)C(=O)O[C@@H]4C)c3nc-2c(C(=O)N[C@@H]2C(=O)N[C@H](C(C)C)C(=O)N3CCC[C@H]3C(=O)N(C)CC(=O)N(C)[C@@H](C(C)C)C(=O)O[C@@H]2C)c(N)c1=O (I: T[dV]P[Sar][NMeV] / II: T[dV]P[Sar][NMeV]; ester I:1-I:C, II:1-II:C; linker I:N-II:N via Actinocin(9to1)) | inactive | inactive | 0.0213 µM (active) | inactive | 16.9 nM (active) and 23.9 nM (active) |  | inactive | inactive | inactive | 8.47 µM (active) and 9.52 µM (active)
32 | CCCCCC(=O)O[C@]1(C(C)=O)CC[C@H]2[C@@H]3CCC4=CC(=O)CC[C@]4(C)[C@H]3CC[C@@]21C | inactive | inactive | inactive | inactive | 24.4 µM (active) | inactive | inactive | 4.34 µM (active) | inactive | 
33 | CC(C)(c1ccccc1)c1ccc(Nc2ccc(C(C)(C)c3ccccc3)cc2)cc1 | inactive | inactive | inactive | inactive | inactive | inactive | inactive | inactive | inactive | inactive
34 | NCCCCCC(=O)O | inactive | inactive | inactive | inactive | inactive | inactive | inactive | inactive | inactive | 
35 | C[N+]1([O-])CCOCC1 | inactive | inactive | inactive | inactive | inactive | inactive | inactive | inactive | inactive | inactive
36 | CCCCCCCCCCCC[N+](C)(C)C | 54.8 µM (active) and 17.4 µM (active) and 30.9 µM (active) | inactive | 43.5 µM (active) and 49 µM (active) and 43.6 µM (active) | inactive | 4.89 µM (active) | inactive | inactive | inactive | inactive | inactive
37 | Oc1c(Cl)cc(Cl)cc1Sc1cc(Cl)cc(Cl)c1O | 49.1 µM (active) and 43.6 µM (active) and inactive | inactive and 43.6 µM (active) | 44.4 µM (active) and 43.6 µM (active) and inactive | inactive and 43.6 µM (active) | 21.9 µM (active) | inactive |  | inactive | inactive and 43.6 µM (active) | inactive
